In PubChem BioAssay (NCATS):
Results filed as inconclusive are left out. For some of these results: Entries with a potency or affinity are not part of this list. Activity calls are given as the source filed them.

Assays:
[1] = Ebola virus entry assay, blue channel fluorescence
[2] = Ebola virus entry reporter assay, green channel fluorescence
[3] = Ebola virus entry cell assay, ratio channel
[4] = qHTS assay for measurement of the activity of small molecule inhibitors on Zika virus induced Caspase-3 activity in human iPSC derived neural progenitor cells (hNPCs) (AID 1224857; active means well fitted inhibition curve with a large enough effect; further: % of control where 0% means no effect; nearly all actives have a fitted effect of over 65% in size); conditions: hNPCs ZIKV-induced caspase-3/7, Caspase-Glo luminescence, 6 h; series mostly up to 45.7 µM
Procedure, shortened: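 Pretreat hNPCs with compound 1 h; infect ZIKV 2 FFU/cell; 6 h 37 C, 5% CO2; Caspase-Glo 3/7, 30 min RT; luminescence; normalize to no-virus and virus-only wells.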

[5] = Immunotoxin (HA22) sensitization/mitigation study. Vehicle arm (PBS) (AID 1159510); conditions: cancer cells viability with PBS vehicle (HA22 study); series mostly up to 46.1 µM; further: potency means the concentration at half of the fitted maximal effect
[6] = Immunotoxin (SS1P) sensitization/mitigation study. Vehicle arm (DMEM) (AID 1159513); conditions: cell viability with vehicle (DMEM); series mostly up to 46.1 µM; further: potency means the concentration at half of the fitted maximal effect
[7] = High-throughput drug toxicity screening in the BPDCN cell line Cal-1 (AID 1224825); conditions: Cal-1 BPDCN cell viability, qHTS; at 45.8 µM (top of the series) unless noted
Procedure, shortened: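 CellTiter-Glo luminescence after 48 h compound exposure; percent activity scaled with DMSO as 100% and bortezomib (9.2 uM final) as 0%. Cal-1 cells seeded at 500/well in RPMI, 10% FBS, no phenol red.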

**Q.** What does the source list for `CCOC(=O)C1=C[C@@H](OC(CC)CC)[C@H](NC(C)=O)[C@@H](N)C1`?
**A.** outcome [1]: inactive; outcome [2]: inactive; outcome [3]: inactive

**Q.** What does the source list for `CC[C@H]1OC(=O)[C@H](C)C(=O)[C@H](C)[C@@H](O[C@@H]2O[C@H](C)C[C@H](N(C)C)[C@H]2O)[C@](C)(OC)C[C@@H](C)C(=O)[C@H](C)[C@H]2N(CCCCn3cnc(-c4cccnc4)c3)C(=O)O[C@]12C`?
**A.** outcome [1]: inactive; outcome [3]: inactive

**Q.** Which results are given for `CCCC(C)(COC(N)=O)COC(N)=O`?
**A.** outcome [1]: inactive; outcome [3]: inactive

**Q.** Which results are given for `COc1cc(C)c(/C=C/C(C)=C/C=C/C(C)=C/C(=O)O)c(C)c1C`?
**A.** outcome [1]: inactive; outcome [3]: inactive

**Q.** Which outcome [1] does the source give for `C=C1[C@H](CO)[C@@H](O)C[C@@H]1n1cnc2c(=O)[nH]c(N)nc21` here?
**A.** inactive

**Q.** What about the outcome [2] of the same compound?
**A.** inactive

**Q.** What about the outcome [3] of the same compound?
**A.** inactive

**Q.** For `CCCCCN(C)CCC(O)(P(=O)(O)O)P(=O)(O)O`, which outcome [1] is on record?
**A.** inactive

**Q.** What about the outcome [2] of the same compound?
**A.** inactive

**Q.** And the outcome [3]?
**A.** inactive

**Q.** And the outcome [4]?
**A.** inactive

**Q.** For `O=C(O)c1cc(N=Nc2ccc(O)c(C(=O)O)c2)ccc1O`, which outcome [1] is on record?
**A.** inactive

**Q.** What about the outcome [3] of the same compound?
**A.** inactive

**Q.** For `C=C1C(=C/C=C2\CCC[C@]3(C)[C@@H]([C@H](C)CCCC(C)(C)O)CC[C@@H]23)C[C@@H](O)C[C@@H]1O`, which outcome [1] is on record?
**A.** inactive

**Q.** What about the outcome [3] of the same compound?
**A.** inactive

**Q.** With `NC(=O)[C@@H]1CCCN1C(=O)[C@H](Cc1cnc[nH]1)NC(=O)[C@@H]1CCC(=O)N1` as the compound, how does the outcome [1] read?
**A.** inactive

**Q.** What about the outcome [3] of the same compound?
**A.** inactive

**Q.** What does the source list for `Nc1nc(=O)n([C@@H]2CS[C@H](CO)O2)cc1F`?
**A.** outcome [1]: inactive; outcome [3]: inactive

**Q.** For `CC(C)CN(C[C@@H](O)[C@H](Cc1ccccc1)NC(=O)O[C@H]1CO[C@H]2OCC[C@H]21)S(=O)(=O)c1ccc(N)cc1`, which outcome [1] is on record?
**A.** inactive

**Q.** And the outcome [3]?
**A.** inactive

**Q.** What does the source list for `Nc1nc2[nH]cc(CCc3ccc(C(=O)N[C@@H](CCC(=O)O)C(=O)O)cc3)c2c(=O)[nH]1`?
**A.** outcome [1]: inactive; outcome [2]: inactive; outcome [3]: inactive; Potency [5]: 59 nM (active); Potency [6]: 187 nM (active)

**Q.** For `NS(=O)(=O)c1cc(Cl)c(Cl)c(S(N)(=O)=O)c1`, which outcome [1] is on record?
**A.** inactive

**Q.** And the outcome [3]?
**A.** inactive

**Q.** For `CC(=O)NC[C@H]1CN(c2ccc(N3CCOCC3)c(F)c2)C(=O)O1`, which outcome [1] is on record?
**A.** inactive

**Q.** And the outcome [3]?
**A.** inactive

**Q.** With `COCC1=C(C(=O)OC(C)OC(=O)OC(C)C)N2C(=O)[C@@H](NC(=O)/C(=N\OC)c3csc(N)n3)[C@H]2SC1` (stereo partly specified) as the compound, how does the outcome [1] read?
**A.** inactive

**Q.** What about the outcome [3] of the same compound?
**A.** inactive

**Q.** What does the source list for `CC[C@H](C)C(=O)O[C@H]1C[C@H](O)C=C2C=C[C@H](C)[C@H](CC[C@@H](O)C[C@@H](O)CC(=O)O)[C@H]21`?
**A.** outcome [1]: inactive; outcome [3]: inactive

**Q.** Which outcome [1] does the source give for `CC(C)C[C@H](CN)CC(=O)O` here?
**A.** inactive

**Q.** What about the outcome [2] of the same compound?
**A.** inactive

**Q.** And the outcome [3]?
**A.** inactive

**Q.** And the viability (% of control) [7]?
**A.** 132%

**Q.** And the outcome [4]?
**A.** inactive

**Q.** With `CO/N=C(\C(=O)N[C@@H]1C(=O)N2C(C(=O)O)=C(COC(C)=O)CS[C@H]12)c1csc(N)n1` (stereo in doubt) as the compound, how does the outcome [1] read?
**A.** inactive

**Q.** What about the outcome [3] of the same compound?
**A.** inactive

**Q.** What does the source list for `CN[C@@H](C)Cc1ccccc1`?
**A.** outcome [1]: inactive; outcome [3]: inactive

**Q.** Which results are given for `CN[C@@H]1CCc2[nH]c3ccc(C(N)=O)cc3c2C1`?
**A.** outcome [1]: inactive; outcome [3]: inactive

**Q.** Which outcome [1] does the source give for `CSCC[C@H](NC(=O)[C@H](Cc1ccc(OS(=O)(=O)O)cc1)NC(=O)[C@@H](N)CC(=O)O)C(=O)NCC(=O)N[C@@H](Cc1c[nH]c2ccccc12)C(=O)N[C@@H](CCSC)C(=O)N[C@@H](CC(=O)O)C(=O)N[C@@H](Cc1ccccc1)C(N)=O` here?
**A.** inactive

**Q.** And the outcome [3]?
**A.** inactive

**Q.** Which outcome [1] does the source give for `CC=CC1=C(C(=O)O)N2C(=O)[C@H](NC(=O)[C@H](N)c3ccc(O)cc3)[C@@H]2SC1` here?
**A.** inactive

**Q.** And the outcome [3]?
**A.** inactive

**Q.** For `O=C1Nc2ccc(Cl)cc2C(c2ccccc2)=NC1O` (stereo unspecified), which outcome [1] is on record?
**A.** inactive

**Q.** And the outcome [3]?
**A.** inactive

**Q.** Which results are given for `CCCCC[C@H](O)/C=C/[C@@H]1[C@H]2C/C(=C/CCCC(=O)O)O[C@H]2C[C@H]1O`?
**A.** outcome [1]: inactive; outcome [3]: inactive

**Q.** For `Nc1ccn([C@@H]2CS[C@H](CO)O2)c(=O)n1`, which outcome [1] is on record?
**A.** inactive

**Q.** And the outcome [3]?
**A.** inactive

**Q.** Which results are given for `Cc1nnc2n1-c1ccc(Cl)cc1C(c1ccccc1)=NC2`?
**A.** outcome [1]: inactive; outcome [3]: inactive

**Q.** For `C=CC(N)CCC(=O)O` (stereo unspecified), which outcome [1] is on record?
**A.** inactive

**Q.** What about the outcome [2] of the same compound?
**A.** inactive

**Q.** What about the outcome [3] of the same compound?
**A.** inactive

**Q.** With `CO[C@H]1C=CO[C@@]2(C)Oc3c(C)c(O)c4c(O)c(c5c(nc6cc(C)ccn65)c4c3C2=O)NC(=O)/C(C)=C\C=C[C@H](C)[C@H](O)[C@@H](C)[C@@H](O)[C@@H](C)[C@H](OC(C)=O)[C@@H]1C` as the compound, how does the outcome [1] read?
**A.** inactive

**Q.** And the outcome [3]?
**A.** inactive

**Q.** Which outcome [1] does the source give for `Cc1onc(-c2ccccc2)c1C(=O)N[C@@H]1C(=O)N2[C@@H](C(=O)O)C(C)(C)S[C@@H]12` here?
**A.** inactive

**Q.** And the outcome [3]?
**A.** inactive

**Q.** For `OC[C@H]1O[C@@H](n2cnc3c2NC=NC[C@H]3O)C[C@@H]1O`, which outcome [1] is on record?
**A.** inactive

**Q.** And the outcome [3]?
**A.** inactive

**Q.** What does the source list for `COc1ccnc(CS(=O)c2nc3cc(OC(F)F)ccc3[nH]2)c1OC` (stereo unspecified)?
**A.** outcome [1]: inactive; outcome [3]: inactive

**Q.** What does the source list for `CC1(C)S[C@@H]2[C@H](NC(=O)[C@H](N)c3ccc(O)cc3)C(=O)N2[C@H]1C(=O)O`?
**A.** outcome [1]: inactive; outcome [2]: inactive; outcome [3]: inactive
